For part of these data: Results with a measured potency or affinity are listed apart. Activity calls are given as the source filed them.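 Rule for the calls, unless noted: active = primary screen active and over 50% activation in each of two duplicate runs; inactive = the rest.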
Legend:
[1] = tested on: TRPC4 beta (transient receptor potential cation channel C4), mouse; experiment: TRPC4 cation channel opening, retest – cell-based, Fluo4 calcium, HEK293 TRPC4beta/mu-opioid, duplicates, 10 µM, confirmation (AID 2426;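 active = fluorescence ratio normalized to control raised more than 50% in primary screen plus both repeat runs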); conditions: Fluo4 calcium fluorescence, at 10 µM; hits give high values
[2] = tested on: transient receptor potential cation channel C4 beta (TRPC4), mouse; experiment: TRPC4 cation channel opening, second retest – cell-based, second round, Fluo4, HEK293 TRPC4beta/mu-opioid, 1 µM, confirmation (AID 2461); conditions: Fluo4 calcium fluorescence, at 1 µM; hits give high values
[3] = tested on: TRPC4 (transient receptor potential cation channel C4 beta), mouse; experiment: potentiation of DAMGO EC20 TRPC4 response – cell-based, second round, Fluo-4, HEK293 TRPC4beta/mu-opioid, 1 µM, confirmation (AID 2554;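 active = primary screen hit whose fluorescence ratio, in both repeats, exceeds the weak agonist control mean by 3 SD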); conditions: DAMGO EC20, Fluo-4 calcium flux, at 1 µM; hits give high values
[4] = tested on: TRPC4 beta (transient receptor potential cation channel C4), mouse; experiment: potentiation of DAMGO EC20 TRPC4 response – cell-based, Fluo-4, HEK293 TRPC4beta/mu-opioid, confirmation (AID 2555;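 active = primary screen hit whose calcium fluorescence ratio, in both repeats, exceeds the weak agonist control mean by 3 SD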); conditions: DAMGO EC20, Fluo-4 calcium flux, at 10 µM; hits give high values
[5] = molecular target: Short transient receptor potential channel 4 (Mus musculus) (UniProt Q9QUQ5); experiment: blockers of DAMGO-evoked TRPC4 calcium flux – cell-based, Fluo4, HEK293 TRPC4beta/mu-opioid, confirmation (AID 2636;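 active = calcium signal cut by more than 3 SD below the full-agonist control yet still positive, in both repeats and the earlier primary screen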); conditions: at 10 µM; hits give high values
[6] = molecular target: Short transient receptor potential channel 4 (Mus musculus) (UniProt Q9QUQ5); experiment: blockers of DAMGO-evoked TRPC4 calcium flux – cell-based, second round, Fluo4, HEK293 TRPC4beta/mu-opioid, 1 µM, confirmation (AID 2637;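 active = calcium signal ratio cut to more than 3 SD under the fully stimulated control mean yet still positive, in both repeats and the primary screen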;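 for inhibition: percent of integrated ratio relative to wells lacking test compound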); conditions: at 1 µM; hits give high values
[7] = molecular target: Short transient receptor potential channel 4 (Mus musculus) (UniProt Q9QUQ5); experiment: calcium entry via TRPC4 opening agents – cell-based, HEK293 TRPC4/mu-opioid, Fluo-4 calcium, dose response (AID 434937;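 active = primary screen activator hit with a dose response curve and TRPC4 channel activation at any tested dose; inactive = no activation, no dose response, or not a primary hit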)
[8] = molecular target: Short transient receptor potential channel 4 (Mus musculus) (UniProt Q9QUQ5); experiment: potentiation of DAMGO-evoked TRPC4 calcium signal – cell-based, HEK293 TRPC4/mu-opioid, Fluo-4 calcium, EC20 DAMGO, dose response (AID 434941;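 active = earlier screen potentiator hit that boosts the TRPC4 ion channel at some dose, with a dose response; inactive = no potentiation, no dose response, or not a prior hit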;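 note: calcium entry triggered by an EC20 dose of DAMGO at the co-expressed mu-opioid receptor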)
[9] = molecular target: Short transient receptor potential channel 4 (Mus musculus) (UniProt Q9QUQ5); experiment: block of DAMGO-driven TRPC4 calcium entry – cell-based, HEK293 TRPC4/mu-opioid, Fluo-4 calcium, dose response (AID 434942;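 active = primary screen inhibitor hit that blocks the TRPC4 channel at some tested dose, yielding a dose curve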)
[10] = molecular target: Short transient receptor potential channel 6 (Mus musculus) (UniProt Q61143); experiment: TRPC6 blockade by TRPC4 inhibitor hits – cell-based, HEK293, membrane potential dye, duplicate, selectivity assay for TRPC4 inhibitor project, confirmation (AID 434948;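 active = active in primary screen and both duplicates, each dropping signal beyond three positive-control SD with fluorescence still positive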); conditions: HEK293 TRPC6, membrane potential dye fluorescence, at 10 µM, stimulated with maximal-effect acetylcholine; hits give high values
[11] = molecular target: Short transient receptor potential channel 6 (Mus musculus) (UniProt Q61143); experiment: TRPC6 opening by TRPC4 activator hits – cell-based, HEK293, membrane potential dye, duplicate, selectivity assay for TRPC4 activator project, confirmation (AID 434950;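 active = membrane potential signal rise above negative control mean plus 3 SD in both duplicates, also active in the earlier TRPC4 screen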;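 for activation: 0% = buffer only wells and 100% = acetylcholine maximal-effect wells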); conditions: HEK293 TRPC6, membrane potential fluorescence, at 10 µM; activation: hits give high values; outcome: activation
[12] = molecular target: Short transient receptor potential channel 6 (Mus musculus) (UniProt Q61143); experiment: positive modulators of mouse TRPC6 channel – HEK293 cells, membrane potential dye, duplicate, selectivity assay for TRPC4 potentiator project, confirmation (AID 434952;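 active = compound raising the membrane signal above positive-control mean plus 3 SD in both repeats, and a primary screen hit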); conditions: HEK293 TRPC6, membrane potential dye fluorescence, at 10 µM, maximal acetylcholine added after compound; hits give high values
[13] = molecular target: Short transient receptor potential channel 4 (Mus musculus) (UniProt Q9QUQ5); experiment: calcium flux activators in TRPC4/5HT1a cells, counter-screen for TRPC4 activator project, cell-based, second counter screen, HEK293 TRPC4/5HT1a, Fluo-4 (AID 434977;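 active = calcium signal rise above buffer-control mean plus 5 SD in both duplicates, and also a hit in the primary screen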); conditions: Fluo-4 calcium flux, at 10 µM; hits give high values
[14] = serotonin-gated TRPC4 signal block – cell-based, second counter screen, HEK293 TRPC4/5HT1a, Fluo-4, counter-screen for TRPC4 inhibitor project, confirmation (AID 434978;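 active = primary screen active whose calcium signal fell more than 3 SD beyond the full-serotonin control mean in both duplicate plates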;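 for outcome: serotonin given first at submaximal then at maximal dose after compound preincubation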); conditions: Fluo-4 calcium flux, at 10 µM, serotonin added to trigger calcium flux; hits give high values
[15] = tested on: TRPC4 (mouse), co-expressed with 5HT1a in HEK293; experiment: enhancement of serotonin-evoked TRPC4 response – cell-based, second counter screen, HEK293 TRPC4/5HT1a, Fluo-4, counter-screen for TRPC4 potentiator project, confirmation (AID 434979;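 active = signal rise over 3 SD above mean of control wells given weak agonist, in both repeats and first screen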); conditions: Fluo-4 calcium flux, at 10 µM, serotonin added at its EC20 dose; hits give high values
[16] = nonspecific calcium rise without TRPC4 – cell-based, HEK293 mu-opioid receptor line, counter-screen for TRPC4 activator project, confirmation (AID 449723;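 active = hit in primary screen, with calcium signal over 5 SD above buffer well mean in both duplicates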;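 note: counter screen cells carry the mu-opioid receptor alone and lack TRPC4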); conditions: HEK293 mu-opioid cells, Fluo-4 calcium fluorescence, at 10 µM; hits give high values
[17] = nonspecific potentiation of DAMGO calcium response – cell-based, HEK293 mu-opioid receptor line, counter-screen for TRPC4 allosteric potentiator project, confirmation (AID 449724;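 active = calcium signal rise more than 3 SD above the low-dose agonist control mean, in both duplicate plates and the primary screen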); conditions: HEK293 mu-opioid receptor cells, Fluo-4 calcium flux, at 10 µM, compound added before EC20 DAMGO stimulus; hits give high values

Short transient receptor potential channel 6 (Mus musculus), sequence (Q61143 whole entry, looked up): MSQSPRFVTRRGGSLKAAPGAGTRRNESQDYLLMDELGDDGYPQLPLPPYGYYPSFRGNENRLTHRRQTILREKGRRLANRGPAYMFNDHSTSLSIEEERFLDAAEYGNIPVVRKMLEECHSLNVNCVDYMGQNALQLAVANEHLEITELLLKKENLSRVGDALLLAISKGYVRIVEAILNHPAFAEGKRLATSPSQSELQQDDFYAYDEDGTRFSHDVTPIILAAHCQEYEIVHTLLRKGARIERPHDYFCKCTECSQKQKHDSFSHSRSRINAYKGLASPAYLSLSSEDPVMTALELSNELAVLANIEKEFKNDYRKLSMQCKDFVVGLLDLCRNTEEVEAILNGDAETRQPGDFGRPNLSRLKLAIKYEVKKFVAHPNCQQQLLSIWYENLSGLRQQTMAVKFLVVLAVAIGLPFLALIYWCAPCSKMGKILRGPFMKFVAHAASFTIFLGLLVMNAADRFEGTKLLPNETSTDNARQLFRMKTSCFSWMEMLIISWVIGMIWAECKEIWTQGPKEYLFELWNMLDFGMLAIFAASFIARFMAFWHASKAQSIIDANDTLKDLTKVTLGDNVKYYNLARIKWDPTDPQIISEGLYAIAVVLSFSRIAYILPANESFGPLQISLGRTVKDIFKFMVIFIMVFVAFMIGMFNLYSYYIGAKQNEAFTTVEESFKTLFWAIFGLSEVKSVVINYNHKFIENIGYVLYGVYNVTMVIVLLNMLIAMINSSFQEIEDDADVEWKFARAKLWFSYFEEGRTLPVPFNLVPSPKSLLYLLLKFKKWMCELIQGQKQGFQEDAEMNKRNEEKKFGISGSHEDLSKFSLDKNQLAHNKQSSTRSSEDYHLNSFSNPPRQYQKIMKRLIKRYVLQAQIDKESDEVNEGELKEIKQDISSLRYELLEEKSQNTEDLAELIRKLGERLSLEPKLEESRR
Short transient receptor potential channel 4 (Mus musculus), sequence (Q9QUQ5 whole entry, looked up): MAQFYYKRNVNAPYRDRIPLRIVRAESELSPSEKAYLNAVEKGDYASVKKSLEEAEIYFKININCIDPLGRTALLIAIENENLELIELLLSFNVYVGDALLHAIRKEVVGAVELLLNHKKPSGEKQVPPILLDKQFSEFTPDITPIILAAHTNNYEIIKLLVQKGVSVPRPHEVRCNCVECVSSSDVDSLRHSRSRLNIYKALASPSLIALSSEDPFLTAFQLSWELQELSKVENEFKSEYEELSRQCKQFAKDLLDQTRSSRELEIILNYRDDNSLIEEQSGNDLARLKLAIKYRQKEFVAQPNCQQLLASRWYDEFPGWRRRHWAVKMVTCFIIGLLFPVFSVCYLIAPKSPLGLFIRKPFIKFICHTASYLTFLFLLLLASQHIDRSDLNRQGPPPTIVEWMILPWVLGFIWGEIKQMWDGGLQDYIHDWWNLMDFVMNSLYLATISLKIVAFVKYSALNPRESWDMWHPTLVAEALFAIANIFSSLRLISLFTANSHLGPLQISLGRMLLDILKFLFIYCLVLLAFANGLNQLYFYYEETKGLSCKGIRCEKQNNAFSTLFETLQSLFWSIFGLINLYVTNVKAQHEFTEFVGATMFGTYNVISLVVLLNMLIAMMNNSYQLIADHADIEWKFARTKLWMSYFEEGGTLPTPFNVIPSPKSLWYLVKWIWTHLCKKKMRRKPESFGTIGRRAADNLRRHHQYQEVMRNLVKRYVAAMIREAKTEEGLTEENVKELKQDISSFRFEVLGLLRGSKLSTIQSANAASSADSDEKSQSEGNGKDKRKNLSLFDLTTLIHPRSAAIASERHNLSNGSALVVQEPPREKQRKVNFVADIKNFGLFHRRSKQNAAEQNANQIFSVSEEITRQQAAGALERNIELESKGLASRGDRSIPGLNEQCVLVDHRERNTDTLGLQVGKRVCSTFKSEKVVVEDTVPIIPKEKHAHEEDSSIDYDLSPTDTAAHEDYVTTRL

c1coc(CN=C2NC(=NCc3ccco3)c3ccccc32)c1
outcome [1]: inactive | outcome [2]: inactive | outcome [3]: inactive | outcome [4]: inactive | inhibition [5]: 98% (active) | inhibition [6]: 49% (active) | outcome [7]: inactive | outcome [8]: inactive | outcome [9]: inactive | inhibition [10]: 47.5% (active) | outcome [11]: inactive | outcome [12]: inactive | outcome [13]: inactive | inhibition [14]: 35.3% (active) | outcome [15]: inactive | outcome [16]: inactive | outcome [17]: inactive

Cc1ccc(NC(=O)Nc2cccc([N+](=O)[O-])c2)nc1
outcome [1]: inactive | outcome [2]: inactive | potentiation [3]: 12% (active) | outcome [4]: inactive | outcome [5]: inactive | outcome [6]: inactive | outcome [7]: inactive | outcome [8]: inactive | outcome [9]: inactive | outcome [10]: inactive | outcome [11]: inactive | outcome [12]: inactive | outcome [13]: inactive | outcome [14]: inactive | potentiation [15]: 24.5% (active) | outcome [16]: inactive | outcome [17]: inactive

CCn1c(C2CC(=O)N(Cc3ccccc3)C2)nc2ccccc21 (stereo not given)
outcome [1]: inactive | outcome [2]: inactive | outcome [3]: inactive | potentiation [4]: 11% (active) | outcome [5]: inactive | outcome [6]: inactive | outcome [7]: inactive | outcome [8]: inactive | outcome [9]: inactive | outcome [10]: inactive | outcome [11]: inactive | outcome [12]: inactive | outcome [13]: inactive | outcome [14]: inactive | potentiation [15]: 23.9% (active) | outcome [16]: inactive | outcome [17]: inactive

Cc1ccc(Cl)cc1N1CCN(Cc2nc3c(c(=O)[nH]c(=O)n3C)n2Cc2ccccc2F)CC1
outcome [1]: inactive | outcome [2]: inactive | outcome [3]: inactive | outcome [4]: inactive | outcome [5]: inactive | outcome [6]: inactive | outcome [7]: inactive | outcome [8]: inactive | outcome [9]: inactive | outcome [10]: inactive | outcome [11]: inactive | outcome [12]: inactive | outcome [13]: inactive | outcome [14]: inactive | potentiation [15]: 25.8% (active) | outcome [16]: inactive | outcome [17]: inactive

COc1ccc(/C=N/n2c(SC)nnc2-c2ccccc2)cc1C
outcome [1]: inactive | outcome [2]: inactive | outcome [3]: inactive | potentiation [4]: 9% (active) | outcome [5]: inactive | outcome [6]: inactive | outcome [7]: inactive | outcome [8]: inactive | outcome [9]: inactive | outcome [10]: inactive | outcome [11]: inactive | outcome [12]: inactive | outcome [13]: inactive | outcome [14]: inactive | potentiation [15]: 20.6% (active) | outcome [16]: inactive | outcome [17]: inactive

O=C(COC(=O)c1ccccn1)Nc1nc(-c2ccccc2)cs1
outcome [1]: inactive | outcome [2]: inactive | outcome [3]: inactive | outcome [4]: inactive | outcome [5]: inactive | outcome [6]: inactive | outcome [7]: inactive | outcome [8]: inactive | outcome [9]: inactive | outcome [10]: inactive | outcome [11]: inactive | outcome [12]: inactive | outcome [13]: inactive | outcome [14]: inactive | outcome [15]: inactive | outcome [16]: inactive | outcome [17]: inactive

CC(C)c1ccc2c(c1)C1Cc3ccccc3C1N2 (stereo not given)
outcome [1]: inactive | outcome [2]: inactive | outcome [3]: inactive | outcome [4]: inactive | outcome [5]: inactive | outcome [6]: inactive | outcome [7]: inactive | outcome [8]: inactive | outcome [9]: inactive | outcome [10]: inactive | outcome [11]: inactive | outcome [12]: inactive | outcome [13]: inactive | outcome [14]: inactive | outcome [15]: inactive | outcome [16]: inactive | outcome [17]: inactive

CN(C)S(=O)(=O)c1cccc(COC(=O)c2ccc(Cl)cc2O)c1
outcome [1]: inactive | outcome [2]: inactive | outcome [3]: inactive | potentiation [4]: 21% (active) | outcome [5]: inactive | outcome [6]: inactive | outcome [7]: inactive | outcome [8]: inactive | outcome [9]: inactive | outcome [10]: inactive | outcome [11]: inactive | outcome [12]: inactive | outcome [13]: inactive | outcome [14]: inactive | potentiation [15]: 41.5% (active) | outcome [16]: inactive | outcome [17]: inactive

CC1=C(C(=O)NCCN2CCN(C)CC2)C2(CCC(C)CC2)OC1=O (stereo not given)
outcome [1]: inactive | outcome [2]: inactive | outcome [3]: inactive | outcome [4]: inactive | outcome [5]: inactive | outcome [6]: inactive | outcome [7]: inactive | outcome [8]: inactive | outcome [9]: inactive | outcome [10]: inactive | outcome [11]: inactive | outcome [12]: inactive | outcome [13]: inactive | outcome [14]: inactive | outcome [15]: inactive | outcome [16]: inactive | outcome [17]: inactive

c1ccc(Nc2ncnc3sc4c(c23)CCC4)cc1
outcome [1]: inactive | outcome [2]: inactive | outcome [3]: inactive | outcome [4]: inactive | outcome [5]: inactive | outcome [6]: inactive | outcome [7]: inactive | outcome [8]: inactive | outcome [9]: inactive | outcome [10]: inactive | activation [11]: 30% (active) | outcome [12]: inactive | outcome [13]: inactive | outcome [14]: inactive | outcome [15]: inactive | outcome [16]: inactive | outcome [17]: inactive

CCN(CC)CCCN(C(=O)c1cccs1)c1nc(-c2ccc(OC)cc2)cs1
outcome [1]: inactive | outcome [2]: inactive | outcome [3]: inactive | outcome [4]: inactive | outcome [5]: inactive | outcome [6]: inactive | outcome [7]: inactive | outcome [8]: inactive | outcome [9]: inactive | outcome [10]: inactive | outcome [11]: inactive | outcome [12]: inactive | outcome [13]: inactive | outcome [14]: inactive | outcome [15]: inactive | outcome [16]: inactive | outcome [17]: inactive

Cc1ccc(CSc2nnc(-c3cccc(S(=O)(=O)N4CCOCC4)c3)n2C2CCCC2)cc1
outcome [1]: inactive | outcome [2]: inactive | outcome [3]: inactive | outcome [4]: inactive | outcome [5]: inactive | outcome [6]: inactive | outcome [7]: inactive | outcome [8]: inactive | outcome [9]: inactive | outcome [10]: inactive | outcome [11]: inactive | outcome [12]: inactive | outcome [13]: inactive | outcome [14]: inactive | outcome [15]: inactive | outcome [16]: inactive | outcome [17]: inactive

c1ccc(-c2nc(NCc3cccnc3)c3ccccc3n2)cc1
outcome [1]: inactive | outcome [2]: inactive | outcome [3]: inactive | outcome [4]: inactive | inhibition [5]: 89% (active) | outcome [6]: inactive | outcome [7]: inactive | outcome [8]: inactive | outcome [9]: inactive | outcome [10]: inactive | outcome [11]: inactive | outcome [12]: inactive | outcome [13]: inactive | inhibition [14]: 36.3% (active) | outcome [15]: inactive | outcome [16]: inactive | outcome [17]: inactive

NN=C1c2cc([N+](=O)[O-])ccc2-c2ccc([N+](=O)[O-])cc21
outcome [1]: inactive | outcome [2]: inactive | outcome [3]: inactive | outcome [4]: inactive | outcome [5]: inactive | outcome [6]: inactive | outcome [7]: inactive | outcome [8]: inactive | outcome [9]: inactive | outcome [10]: inactive | outcome [11]: inactive | outcome [12]: inactive | outcome [13]: inactive | outcome [14]: inactive | outcome [15]: inactive | outcome [16]: inactive | outcome [17]: inactive

Clc1ccc(OCCn2ccnc2)c(Br)c1
outcome [1]: inactive | outcome [2]: inactive | outcome [3]: inactive | potentiation [4]: 13% (active) | outcome [5]: inactive | outcome [6]: inactive | outcome [7]: inactive | outcome [8]: inactive | outcome [9]: inactive | outcome [10]: inactive | outcome [11]: inactive | outcome [12]: inactive | outcome [13]: inactive | outcome [14]: inactive | potentiation [15]: 12.6% (active) | outcome [16]: inactive | outcome [17]: inactive

Source: PubChem BioAssay
